PubChem BioAssay (NCATS)
Inconclusive results are not listed. Calls of active or inactive are those of the source. The call rests on the fitted dose curve; in most records, active means well fitted curve in the direction sought with a large enough effect; inconclusive means small, poorly fitted or top-dose-only effect, or another doubt; inactive means no such curve, though single readings can be large; an effect the other way counts as inactive or inconclusive.

Key:
[1] = target: Ubiquitin carboxyl-terminal hydrolase 1 (Homo sapiens) (UniProt O94782); test: Inhibitors of USP1/UAF1: Pilot qHTS (AID 504865);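 further: rhodamine fluorescence freed from ubiquitin-rhodamine substrate followed over time; top concentration of the series differs between compounds; on the % scale 0 is the no-effect control and ±100 the full control effect; nearly all actives have a fitted effect of over 35% in size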
How it was run: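 Enzyme-free wells gave the negative control, while test wells held 1nM USP1/UAF1 preincubated with compound for 15 min at room temperature. Ub-Rho at 150nM final started the reaction, and fluorescence at 480/540 nm was recorded kinetically.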

[2] = target: Luciferin 4-monooxygenase (Photinus pyralis) (UniProt P08659); test: Biochemical firefly luciferase enzyme assay for NPC (AID 624030);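 further: purified P. pyralis luciferase at 10 nM with luciferin and ATP substrate; 0% = DMSO and -100% = full luciferase inhibition by PTC124 control; nearly all actives have a fitted effect of over 70% in size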
How it was run: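 Counter-screen for direct inhibition of the luciferase enzyme by approved-drug library compounds, run at 10 nM enzyme in 50 mM Tris acetate (final). Luminescence was read within 5 min of enzyme-buffer addition and normalized to PTC124 versus DMSO (0%).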

[3] = S16 Schwann cell viability assay (CellTiter-Glo assay) (AID 624031);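 further: cellular ATP luminescence as a viability measure; plate controls were DMSO-treated cells for no effect and cell-free wells for full effect; nearly all actives have a fitted effect of over 70% in size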
How it was run: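 This viability control uses native rat S16 Schwann cells grown in DMEM plus 10% FBS. After a 24 h compound treatment at 37 °C, CellTiter-Glo luminescence reports ATP content, scaled against DMSO-treated and cell-free wells.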

[4] = S16 Schwann cell PMP22 intronic element firefly luciferase assay (AID 624032);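 further: plate controls were DMSO for no effect and PTC124 positive control mean for full effect; nearly all actives have a fitted effect of over 30% in size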
How it was run: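 Rat S16 Schwann cells stably carrying a PMP22 intronic element-driven Fluc reporter were seeded overnight, then exposed to compounds for 24 h at 37 °C. Luminescence was normalized to PTC124 (positive control) and DMSO (0% activity).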

[5] = qHTS profiling for inhibitors of Plasmodium falciparum proliferation (AID 504749);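 further: 0% = DMSO vehicle and full inhibition = artemisinin control; nearly all actives have a fitted effect of over 60% in size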; settings: P. falciparum in erythrocytes, SYBR Green DNA, 72 h, at 28.7 µM (top of the series)
How it was run: (§1)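 Parasite proliferation within erythrocytes, 72 h exposure. Endpoint: SYBR Green I fluorescence after overnight lysis at room temperature. Controls: 0.29 uM artemisinin, DMSO.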

3D7 = test: as above; settings: P. falciparum in erythrocytes, SYBR Green DNA, 72 h; series mostly up to 28.7 µM
How it was run: as §1

7G8 = test: as above; settings: P. falciparum in erythrocytes, SYBR Green DNA, 72 h; series mostly up to 28.7 µM
How it was run: as §1

AA1029 = test: as above; settings: P. falciparum in erythrocytes, SYBR Green DNA, 72 h; series mostly up to 28.7 µM
How it was run: as §1

AS120 = test: as above; settings: P. falciparum in erythrocytes, SYBR Green DNA, 72 h; series mostly up to 28.7 µM
How it was run: as §1

ATS189 = test: as above; settings: P. falciparum in erythrocytes, SYBR Green DNA, 72 h; series mostly up to 28.7 µM
How it was run: as §1

ATS95 = test: as above; settings: P. falciparum in erythrocytes, SYBR Green DNA, 72 h; series mostly up to 28.7 µM
How it was run: as §1

C2A = test: as above; settings: P. falciparum in erythrocytes, SYBR Green DNA, 72 h; series mostly up to 28.7 µM
How it was run: as §1

CP185 = test: as above; settings: P. falciparum in erythrocytes, SYBR Green DNA, 72 h; series mostly up to 28.7 µM
How it was run: as §1

CP191 = test: as above; settings: P. falciparum in erythrocytes, SYBR Green DNA, 72 h; series mostly up to 28.7 µM
How it was run: as §1

CP192 = test: as above; settings: P. falciparum in erythrocytes, SYBR Green DNA, 72 h; series mostly up to 28.7 µM
How it was run: as §1

CP194 = test: as above; settings: P. falciparum in erythrocytes, SYBR Green DNA, 72 h; series mostly up to 28.7 µM
How it was run: as §1

CP201 = test: as above; settings: P. falciparum in erythrocytes, SYBR Green DNA, 72 h; series mostly up to 28.7 µM
How it was run: as §1

CP203 = test: as above; settings: P. falciparum in erythrocytes, SYBR Green DNA, 72 h; series mostly up to 28.7 µM
How it was run: as §1

CP211 = test: as above; settings: P. falciparum in erythrocytes, SYBR Green DNA, 72 h; series mostly up to 28.7 µM
How it was run: as §1

CP215 = test: as above; settings: P. falciparum in erythrocytes, SYBR Green DNA, 72 h; series mostly up to 28.7 µM
How it was run: as §1

CP217 = test: as above; settings: P. falciparum in erythrocytes, SYBR Green DNA, 72 h; series mostly up to 28.7 µM
How it was run: as §1

CP237 = test: as above; settings: P. falciparum in erythrocytes, SYBR Green DNA, 72 h; series mostly up to 28.7 µM
How it was run: as §1

CP238 = test: as above; settings: P. falciparum in erythrocytes, SYBR Green DNA, 72 h; series mostly up to 28.7 µM
How it was run: as §1

CP247 = test: as above; settings: P. falciparum in erythrocytes, SYBR Green DNA, 72 h; series mostly up to 28.7 µM
How it was run: as §1

CP250 = test: as above; settings: P. falciparum in erythrocytes, SYBR Green DNA, 72 h; series mostly up to 28.7 µM
How it was run: as §1

CP252 = test: as above; settings: P. falciparum in erythrocytes, SYBR Green DNA, 72 h; series mostly up to 28.7 µM
How it was run: as §1

CP256 = test: as above; settings: P. falciparum in erythrocytes, SYBR Green DNA, 72 h; series mostly up to 28.7 µM
How it was run: as §1

CP260 = test: as above; settings: P. falciparum in erythrocytes, SYBR Green DNA, 72 h; series mostly up to 28.7 µM
How it was run: as §1

CP262 = test: as above; settings: P. falciparum in erythrocytes, SYBR Green DNA, 72 h; series mostly up to 28.7 µM
How it was run: as §1

CP265 = test: as above; settings: P. falciparum in erythrocytes, SYBR Green DNA, 72 h; series mostly up to 28.7 µM
How it was run: as §1

CP266 = test: as above; settings: P. falciparum in erythrocytes, SYBR Green DNA, 72 h; series mostly up to 28.7 µM
How it was run: as §1

CP268 = test: as above; settings: P. falciparum in erythrocytes, SYBR Green DNA, 72 h; series mostly up to 28.7 µM
How it was run: as §1

CP269 = test: as above; settings: P. falciparum in erythrocytes, SYBR Green DNA, 72 h; series mostly up to 28.7 µM
How it was run: as §1

CP286 = test: as above; settings: P. falciparum in erythrocytes, SYBR Green DNA, 72 h; series mostly up to 28.7 µM
How it was run: as §1

CP291 = test: as above; settings: P. falciparum in erythrocytes, SYBR Green DNA, 72 h; series mostly up to 28.7 µM
How it was run: as §1

CP297 = test: as above; settings: P. falciparum in erythrocytes, SYBR Green DNA, 72 h; series mostly up to 28.7 µM
How it was run: as §1

CP305 = test: as above; settings: P. falciparum in erythrocytes, SYBR Green DNA, 72 h; series mostly up to 28.7 µM
How it was run: as §1

CP315 = test: as above; settings: P. falciparum in erythrocytes, SYBR Green DNA, 72 h; series mostly up to 28.7 µM
How it was run: as §1

CP325 = test: as above; settings: P. falciparum in erythrocytes, SYBR Green DNA, 72 h; series mostly up to 28.7 µM
How it was run: as §1

CP329 = test: as above; settings: P. falciparum in erythrocytes, SYBR Green DNA, 72 h; series mostly up to 28.7 µM
How it was run: as §1

CP335 = test: as above; settings: P. falciparum in erythrocytes, SYBR Green DNA, 72 h; series mostly up to 28.7 µM
How it was run: as §1

DIV14 = test: as above; settings: P. falciparum in erythrocytes, SYBR Green DNA, 72 h; series mostly up to 28.7 µM
How it was run: as §1

DIV17 = test: as above; settings: P. falciparum in erythrocytes, SYBR Green DNA, 72 h; series mostly up to 28.7 µM
How it was run: as §1

DIV30 = test: as above; settings: P. falciparum in erythrocytes, SYBR Green DNA, 72 h; series mostly up to 28.7 µM
How it was run: as §1

Dd2 = test: as above; settings: P. falciparum in erythrocytes, SYBR Green DNA, 72 h; series mostly up to 28.7 µM
How it was run: as §1

ECU = test: as above; settings: P. falciparum in erythrocytes, SYBR Green DNA, 72 h; series mostly up to 28.7 µM
How it was run: as §1

FAB9 = test: as above; settings: P. falciparum in erythrocytes, SYBR Green DNA, 72 h; series mostly up to 28.7 µM
How it was run: as §1

GB4 = test: as above; settings: P. falciparum in erythrocytes, SYBR Green DNA, 72 h; series mostly up to 28.7 µM
How it was run: as §1

HB3 = test: as above; settings: P. falciparum in erythrocytes, SYBR Green DNA, 72 h; series mostly up to 28.7 µM
How it was run: as §1

ICS = test: as above; settings: P. falciparum in erythrocytes, SYBR Green DNA, 72 h; series mostly up to 28.7 µM
How it was run: as §1

JCK = test: as above; settings: P. falciparum in erythrocytes, SYBR Green DNA, 72 h; series mostly up to 28.7 µM
How it was run: as §1

N140 = test: as above; settings: P. falciparum in erythrocytes, SYBR Green DNA, 72 h; series mostly up to 28.7 µM
How it was run: as §1

P93_24 = test: as above; settings: P. falciparum in erythrocytes, SYBR Green DNA, 72 h; series mostly up to 28.7 µM
How it was run: as §1

P94_40 = test: as above; settings: P. falciparum in erythrocytes, SYBR Green DNA, 72 h; series mostly up to 28.7 µM
How it was run: as §1

PAD = test: as above; settings: P. falciparum in erythrocytes, SYBR Green DNA, 72 h; series mostly up to 28.7 µM
How it was run: as §1

PC15 = test: as above; settings: P. falciparum in erythrocytes, SYBR Green DNA, 72 h; series mostly up to 28.7 µM
How it was run: as §1

PC26 = test: as above; settings: P. falciparum in erythrocytes, SYBR Green DNA, 72 h; series mostly up to 28.7 µM
How it was run: as §1

PC49 = test: as above; settings: P. falciparum in erythrocytes, SYBR Green DNA, 72 h; series mostly up to 28.7 µM
How it was run: as §1

SC27B = test: as above; settings: P. falciparum in erythrocytes, SYBR Green DNA, 72 h; series mostly up to 28.7 µM
How it was run: as §1

TAB109 = test: as above; settings: P. falciparum in erythrocytes, SYBR Green DNA, 72 h; series mostly up to 28.7 µM
How it was run: as §1

TAB113 = test: as above; settings: P. falciparum in erythrocytes, SYBR Green DNA, 72 h; series mostly up to 28.7 µM
How it was run: as §1

TAB165 = test: as above; settings: P. falciparum in erythrocytes, SYBR Green DNA, 72 h; series mostly up to 28.7 µM
How it was run: as §1

W2 = test: as above; settings: P. falciparum in erythrocytes, SYBR Green DNA, 72 h; series mostly up to 28.7 µM
How it was run: as §1

Chain of Ubiquitin carboxyl-terminal hydrolase 1 (Homo sapiens) (O94782 whole entry, looked up): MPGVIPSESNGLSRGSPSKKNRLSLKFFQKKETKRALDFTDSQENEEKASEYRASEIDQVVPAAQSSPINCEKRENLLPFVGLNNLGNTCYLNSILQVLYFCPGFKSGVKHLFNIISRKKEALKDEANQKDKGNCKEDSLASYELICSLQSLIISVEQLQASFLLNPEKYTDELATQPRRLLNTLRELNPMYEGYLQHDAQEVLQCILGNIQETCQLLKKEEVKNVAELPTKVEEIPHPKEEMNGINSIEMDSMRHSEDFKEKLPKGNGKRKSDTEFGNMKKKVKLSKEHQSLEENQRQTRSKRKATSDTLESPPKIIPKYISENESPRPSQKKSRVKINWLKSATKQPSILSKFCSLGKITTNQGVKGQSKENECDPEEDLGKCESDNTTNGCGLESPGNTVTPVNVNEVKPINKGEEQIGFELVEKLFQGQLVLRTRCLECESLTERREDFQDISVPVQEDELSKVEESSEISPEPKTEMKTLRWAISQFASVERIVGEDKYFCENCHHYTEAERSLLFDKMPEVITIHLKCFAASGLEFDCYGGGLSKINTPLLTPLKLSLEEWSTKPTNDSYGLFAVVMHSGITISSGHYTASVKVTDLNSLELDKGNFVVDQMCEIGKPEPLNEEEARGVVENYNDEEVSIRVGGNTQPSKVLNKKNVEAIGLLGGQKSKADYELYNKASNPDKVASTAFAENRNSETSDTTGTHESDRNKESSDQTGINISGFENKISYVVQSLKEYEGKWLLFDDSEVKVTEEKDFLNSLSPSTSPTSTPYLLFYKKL
Chain of Luciferin 4-monooxygenase (Photinus pyralis) (P08659 whole entry, looked up): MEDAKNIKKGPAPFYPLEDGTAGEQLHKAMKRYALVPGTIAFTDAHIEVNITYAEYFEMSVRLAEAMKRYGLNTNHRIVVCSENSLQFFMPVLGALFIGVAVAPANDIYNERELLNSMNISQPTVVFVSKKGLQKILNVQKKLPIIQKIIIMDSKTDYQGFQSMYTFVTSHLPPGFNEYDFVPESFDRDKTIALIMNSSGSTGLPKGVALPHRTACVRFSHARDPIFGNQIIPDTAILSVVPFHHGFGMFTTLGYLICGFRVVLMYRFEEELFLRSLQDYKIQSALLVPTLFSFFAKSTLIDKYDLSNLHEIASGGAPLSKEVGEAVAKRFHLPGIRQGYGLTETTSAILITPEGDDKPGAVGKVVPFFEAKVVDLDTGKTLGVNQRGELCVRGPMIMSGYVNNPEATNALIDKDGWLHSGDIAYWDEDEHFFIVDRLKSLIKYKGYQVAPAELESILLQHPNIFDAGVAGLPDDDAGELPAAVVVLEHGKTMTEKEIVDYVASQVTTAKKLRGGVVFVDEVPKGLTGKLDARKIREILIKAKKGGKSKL

CNCC(=O)NC(CCCN=C(N)N)C(=O)NC(C(=O)NC(Cc1ccc(O)cc1)C(=O)NC(C(=O)NC(Cc1cnc[nH]1)C(=O)N1CCCC1C(=O)NC(C)C(=O)O)C(C)C)C(C)C (centres undefined)
inactive: Potency [1] | Potency [2] | Potency [3] | Potency [4] | activity, negative = inhibition ([5]; parasite line A) 15.8% | activity, negative = inhibition ([5]; parasite line B) 17.4% | Potency (3D7) | Potency (7G8) | Potency (AA1029) | Potency (AS120) | Potency (ATS189) | Potency (ATS95) | Potency (C2A) | Potency (CP185) | Potency (CP191) | Potency (CP192) | Potency (CP194) | Potency (CP201) | Potency (CP203) | Potency (CP211) | Potency (CP215) | Potency (CP217) | Potency (CP237) | Potency (CP238) | Potency (CP247) | Potency (CP250) | Potency (CP252) | Potency (CP256) | Potency (CP260) | Potency (CP262) | Potency (CP265) | Potency (CP266) | Potency (CP268) | Potency (CP269) | Potency (CP286) | Potency (CP291) | Potency (CP297) | Potency (CP305) | Potency (CP315) | Potency (CP325) | Potency (CP329) | Potency (CP335) | Potency (DIV14) | Potency (DIV17) | Potency (DIV30) | Potency (Dd2) | Potency (ECU) | Potency (FAB9) | Potency (GB4) | Potency (HB3) | Potency (ICS) | Potency (JCK) | Potency (N140) | Potency (P93_24) | Potency (P94_40) | Potency (PAD) | Potency (PC15) | Potency (PC26) | Potency (PC49) | Potency (SC27B) | Potency (TAB109) | Potency (TAB113) | Potency (TAB165) | Potency (W2)
